Compounds without any hit were thinned out: in the full panel of roughly 83,000, 20% have a hit.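 Compound tested at a single concentration for 48 hours in 96-well plates; a percent growth value below 10 was scored as active.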 A number with no mark means an inactive call. Activity calls are given as the source filed them.
These compounds were tested on A549/ATCC NSCLC (assay: NCI-60 one-dose screen, 48 h (100 = growth as untreated, 0 = no growth, -100 = all killed)). Details: 10 µM unless noted.

Row | Structure (SMILES) | growth [%]
1 | CS(=O)c1cccc(-c2ccc3nc(N)n(-c4ccc(C(F)(F)F)cc4)c(=O)c3c2)c1 (configuration not stated) | 93.4
2 | O=C(O)CN1C(=O)CCC1=O | 98.4
3 | Cc1cccc(NC(=O)CSc2nc3ccccc3[nH]2)c1 | 101

These compounds were tested on 786-0 renal in the same assay as above. Details: 10 µM unless noted.

Row | Structure (SMILES) | growth
4 | Cc1ccc(Cl)cc1NC(=O)c1cc2ccccc2cc1O | -6.83% (active)
5 | CC1SC(c2ccc(OCc3ccccc3)cc2)N(NC(=O)C(O)(c2ccccc2)c2ccccc2)C1=O (configuration not stated) | 59.6%
6 | O=c1cc(C2NNC(=S)N2)c2ccc3ccccc3c2o1 (configuration not stated) | 100%
7 | Cc1ccc(Nc2nc(N)nc(CSCC(=O)NN)n2)cc1 | 100%
8 | O=[N+]([O-])c1ccc(OCCO)cc1 | 109%
9 | O=C(CSc1nnc(-c2ccc(NC(=O)c3cccnc3)cc2)o1)N[C@@H](Cc1ccc(O)cc1)C(=O)O | 99.6%
10 | O=C(/C=C/c1ccco1)c1ccc(Nc2nc(Nc3ccc(F)cc3)nc(Nc3ccc(Cl)cc3)n2)cc1 | 84.4%
11 | CCOC(=O)c1c(-c2ccc(Cl)cc2)c(C#N)c(=O)n(-c2ccccc2CC)c1N | 93.4%
12 | COC(=O)[C@]12CC[C@@H](C)[C@H](C)[C@@H]1C1=CC[C@@H]3[C@@]4(C)C(C=O)=C[C@@](C)(COC(C)=O)C4=CC[C@@]3(C)[C@]1(C)CC2 | -33.7% (active)
13 | C[C@]12CC[C@@H]3c4cc(OC(F)F)c(O)cc4CC[C@H]3[C@@H]1CC[C@@H]2OS(N)(=O)=O | 56.4%
14 | NCCCNc1nc2ccccc2c2c(=O)c3cccc(Cl)c3sc12 | 33.6%
15 | O=C(N=c1oc2ccccc2cc1-c1cc2ccccc2[nH]1)c1ccc(Cl)cc1 | 70.7%
16 | CSc1n(Cc2ccc3ccccc3c2)c(C)c[n+]1Cc1ccc2ccccc2c1 | 8.97% (active)
17 | COC(=O)CCC1=C(C)C2=NC1=CC1=NC(=CC3=NC(=Cc4[nH]c(/c(=C(/C)O)c4C)=C2)C(C(C)=O)=C3C)C(C)=C1CCC(=O)OC | 105%
18 | COc1ccc(Nc2nnc(SCc3ccccc3F)s2)cc1 | 101%
19 | O=C(N/N=C/C=C/c1ccc([N+](=O)[O-])o1)c1cc2ccccc2cc1O | -18.4% (active)
20 | OC(COc1ccccc1Cl)COc1ccccc1Cl | 103%

Row | Structure (SMILES) | growth
21 | c1ccc(-c2nc([P+](c3ccccc3)(c3ccccc3)c3ccccc3)c(N3CCOCC3)o2)cc1 | 27.3%
22 | O=C1CCc2c(sc3[nH]c(=S)n(-c4ccc(OC(F)(F)F)cc4)c(=O)c23)C1 | 99.8%
23 | O=C(Nc1ccc(Cl)cc1)Nc1ccc(Cl)c(C(F)(F)F)c1 | 15.1%
24 | COc1ccc(C2CC(c3cccc(OC)c3)=NN2C(=O)c2cc(OC)c(OC)c(OC)c2)cc1 (configuration not stated) | 21.6%
25 | CCOC(=O)C/C(C)=N\NC(=O)c1ccncc1 | 92.1%
26 | COc1ccc2oc3c(C)c4c(c(C)c3c2c1)C(=O)N(Cc1ccccc1)C4=O | 114%
27 | CC(C)=C[C@@H]1c2c(c3ccccc3n(C)c2=O)O[C@H]2c3c(c4ccccc4n(C)c3=O)OC(C)(C)[C@@H]12 | 93.5%
28 | Cc1ccc(NCCN(C)C)c2c(=O)c3ccccc3sc12 | 24.2%
29 | C=C1C(=O)O[C@H]2[C@H]1CC/C(COC(=O)C(=O)c1c[nH]c3ccccc13)=C\CC[C@@]1(C)O[C@@H]21 | -75.8% (active)
30 | Oc1ccc(CN2CCC(N3CCOCC3)CC2)c2cccnc12 | 35.1%
31 | O=C1CCC2=C3C4CCCCC4C(=O)C4CCCC(OC2C1)C34 (configuration not stated) | -9.63% (active)
32 | Cc1cc(=O)[nH]c(N=Nc2c(O)[nH]c3ccccc23)n1 | 102%
33 | COc1cc(/C=C/C(=O)N2CCN(C(=O)c3cc(OC)c(OC)c(OC)c3)CC2)ccc1OCCCN1C(=O)c2cccc3cccc(c23)C1=O | 73.1%
34 | Cc1ccc(S(=O)(=O)N/N=C\c2cc(Cl)ccc2O)cc1 | 74.5%
35 | COc1cc(OC)cc(C2CC(=O)Nc3c2c(C)nn3-c2nc3ccccc3[nH]2)c1 (configuration not stated) | 25.4%
36 | Cc1ccc(S(=O)(=O)n2cc(CNc3ccc(N4CCOCC4=O)cc3)c3ccccc32)cc1 | 92.3%
37 | CC1O[C@@H](OC2[C@H](OC(=O)/C=C/c3ccc(O)c(O)c3)C(COC3O[C@H](C)C(O)C(O)[C@@H]3O)O[C@@H](OCCc3ccc(O)c(O)c3)[C@H]2O)[C@@H](O)C(O)[C@H]1O (some centres not stated) | 98.8%
